The record followed here is PubChem BioAssay.

Structures are written as SMILES. Active and inactive are the calls of the source.

This experiment is described as follows: plasmodial surface anion channel blockers, osmotic lysis – cell-based, P. falciparum Indochina, OD700, 2 h, primary screen (AID 1155).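 Also: lysis reports solute entry through the parasite surface anion channel PSAC.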 The conditions noted are these: P. falciparum Indochina infected erythrocytes, higher = more signal, called active from +8 up or from −8 down.
In the case of `COc1ccc([Si](C)(C)[C@@H]2[C@@H](CCO)O[C@]3(C(=O)N(Cc4ccc(NC(C)=O)cc4)c4ccccc43)[C@H]2C)cc1`, the z-score was 7.13 (inactive). To `CCCCC(=C=CC[C@H](O)c1ccccc1OCCO)C[C@H](O)COCc1ccccc1` belongs 1.72 (inactive); to `COC(=O)[C@H]1COC(c2ccc(OCCCO)cc2)=N1`, 5.33 (inactive).

In the case of `CC(C)C[C@@H]1NC(=O)[C@H]2C[C@@H](C(=O)NCCCCCCN(C)C)[C@@H](c3cccc(OCCO)c3)N2C1=O`, the z-score was 0.594 (inactive). Next, `O=C1O[C@@H](c2ccccc2)[C@@H](c2ccccc2)N2[C@@H](c3ccccc3OCCO)[C@]3(C(=O)Nc4ccc(C#CCCO)cc43)[C@@H](C(=O)O)[C@H]12`: -2.1 (inactive); `CC(C)NC(=O)[C@@]1(C)c2ccccc2C(=O)N(Cc2cc(F)cc(C(F)(F)F)c2)[C@H]1c1ccc(CO)cc1`: 0.429 (inactive). To `O=C1O[C@@H](c2ccccc2)[C@@H](c2ccccc2)N2[C@@H](c3ccc(OCCO)cc3)[C@]3(C(=O)Nc4ccccc43)[C@@H](C(=O)N3CCN(c4ncccn4)CC3)[C@H]12` belongs 3.91 (inactive); to `CCc1cc2c(nc1CC)CCN(CCC(C)=NOC[C@@H](O)[C@H]1O[C@@H]3OC(C)(C)O[C@@H]3[C@H]1O)C2`, -0.336 (inactive).

Consider `C=CC[C@@H]1C=C[C@H](ON=C(C)CCN2CCc3nc(CC)c(CC)cc3C2)[C@@H](CO)O1`, for which the z-score is 0.37 (inactive).

As for `CN(C)CCCNC(=O)[C@@H]1c2ccccc2C(=O)N(Cc2cc(F)cc(C(F)(F)F)c2)[C@H]1c1ccc(CO)cc1`, the z-score was 0.382 (inactive). To `O=C1[C@H]2[C@H]3[C@H](O)[C@H](O)CC(=NOC[C@@H](O)COCc4ccco4)[C@H]3CC[C@H]2C(=O)N1c1cccc(Oc2ccccc2)c1` belongs 1.15 (inactive).

Turning to `CS(=O)(=O)CCOC(=O)C1=CC(CCCO)=CC(c2cccs2)N(Cc2cccc(OC(F)(F)F)c2)C=C1C(=O)OCCS(C)(=O)=O` (stereo unspecified), the z-score is 1.56 (inactive). To `CC(CCC(=O)OC[C@H]1O[C@H](C#Cc2ccccc2)C=C[C@@H]1Oc1ccc(C)cc1)=NO[C@@H](C)c1cn([C@H](CO)Cc2ccccc2)nn1` belongs 0.542 (inactive); to `COc1ccc(O[C@H]2C=C[C@@H](c3ccccc3)O[C@@H]2COC(=O)CCC(C)=NO[C@@H](C)c2cc(-c3c(C)cc(C)cc3C)no2)cc1`, 0.322 (inactive); to `CC(C)[C@@H](OCc1ccccc1)[C@H](C)C=NO[C@H](C)c1cn([C@H](CO)Cc2ccccc2)nn1`, -1.75 (inactive). Regarding `COc1cccc([C@H]2Oc3ccc(OC)cc3C(=NOC(C)CN3CCCc4nc(C)c(C)cc43)[C@@H]2O)c1` (stereo partly specified), the z-score is 0.542 (inactive). Turning to `O=C1C[C@@H](O)[C@@H](O)[C@@H]2[C@@H]3C(=O)N(C4CCCCC4)C(=O)[C@@H]3CC[C@H]12`, the z-score was 0.775 (inactive). To `COc1ccc([Si](C)(C)[C@H]2[C@H](CC(=O)N3CCC[C@H]3CO)O[C@@]3(C(=O)N(Cc4cccc(N5C(=O)COc6ccccc65)c4)c4ccccc43)[C@@H]2C)cc1` belongs 0.0867 (inactive).

Take `CC(C)NC(=O)[C@@]1(c2ccc([N+](=O)[O-])cc2)CC(=O)N(CC23CC4CC(CC(C4)C2)C3)[C@@H]1c1ccc(CO)cc1I`: the z-score was 5.45 (inactive). Next, `C=CCOC(=O)[C@H]1[C@@H]2C(=O)O[C@@H](c3ccccc3)[C@@H](c3ccccc3)N2[C@@H](c2ccc(OCCOC(=O)[C@H]3C[C@H]4C(=O)N5CCC[C@H]5C(=O)N4[C@H]3c3cccc(OCCO)c3)cc2)[C@]12C(=O)Nc1ccc(I)cc12`: 0.641 (inactive). To `CC(C)CN1CCc2nc(-c3ccccc3)c3c(c2CC1)CO[C@@H](C)C3` belongs 0.576 (inactive). `CC(C)OC(=O)C=C1C[C@@H](c2ccc(C#N)cc2)O[C@@H](c2ccc(C#N)cc2)O1`: the z-score was 0.848 (inactive). On to `C=CC[C@@H]1C=C[C@H](ON=C[C@@H](OC)[C@H](C)C=CCC(=O)OC)[C@@H](CO)O1`, for which the z-score is 1.25 (inactive). Next, `CN1C(=O)C2C(C1=O)C1C=C(CCCO)C2C(c2ccc(CN3CCCC3)cc2)N1C` (stereo unspecified): 0.621 (inactive). Next, `COCC(=C=CC[C@@H](O)c1ccccc1OCCO)CCO`: -0.0233 (inactive); `COCCOC(=O)N1C(=O)[C@@]2(c3cc(C#CCNC(N)=O)ccc31)[C@H](c1ccc(O)cc1)N1[C@H](c3ccccc3)[C@H](c3ccccc3)OC(=O)[C@H]1[C@@H]2C(=O)N1CCCCCCC1`: 0.656 (inactive).

For `C=C(/C(=C/C[C@H](OC(=O)c1ccncc1)c1ccc(OCCO)cc1)c1cnc2ccccc2c1)C(C)C`, the z-score is 3.04 (inactive).

Regarding `Cc1cc2c(c(=O)o1)[C@H](O)[C@H]1O[C@H]1C2=O`, the z-score is 0.496 (inactive). With `COC(=O)[C@@H]1CC[C@H](C)[C@@H](c2ccc(C)cc2)N1C(=O)c1ccc(C=NOC[C@@H](O)COCc2ccco2)cc1`, the z-score is 0.944 (inactive). Next, `CO[C@@H]1COC(=O)[C@H](C)NC(=O)[C@@H](C)COC(=O)CCC[C@H]1C`: 0.891 (inactive).

As to `CC(C)c1ccc(NN2C(C(O)c3ccc4c(c3)OCO4)C=CC3C(=O)N(c4ccccc4)C(=O)C32)cc1` (stereo unspecified), the z-score was 1 (inactive). On to `CCOC(=O)[C@H](Cc1ccccc1)NC(=O)CCC1CC(OC(=O)NCc2ccc3c(c2)OCO3)CC2(CCCC(COC(=O)NCc3ccccc3)O2)O1` (stereo partly specified), for which the z-score was 0.979 (inactive). Next, `CC(C)(C)OC(=O)CC[C@]1(C(=O)NCc2ccccc2)N=C(c2ccc(OCCCO)cc2)O[C@H]1c1ccccc1`: 1.79 (inactive); `Cc1ccc(C2CC=C(C(=O)O)CN2S(=O)(=O)c2ccc(C)cc2)cc1` (stereo unspecified): 0.838 (inactive). Next, `CC[C@@H](c1ccccc1)n1c(=O)n2n(c1=O)[C@H]1[C@H](O)[C@@H]3O[C@@H]3C(=NOCC=C(C)CCC=C(C)C)[C@H]1CC2`: 0.719 (inactive); `CC(CCC(=O)OC[C@H]1O[C@H](C#Cc2ccccc2)C=C[C@@H]1Oc1ccc(C)cc1)=NOC[C@@H](O)COCc1ccco1`: 1.77 (inactive).
